Of roughly 7,900 targets only a part is listed; those with a hit were picked by preference. About 0.6% of all pairs of compound and target were hits.
Compound: c1cn2cc(-c3ccc4cn[nH]c4c3)nc(Nc3ccc(N4CCOCC4)cc3)c2n1 [entospletinib]
Assay: log2 fold change, soluble protein after heating vs DMSO (PISA); higher = thermal stabilisation; K562 cells, 10 uM, 30 min; active = over 0.2 and 3.5 SD of the protein, either way, in both replicates (recomputed)
Method in brief: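 For each measurement, 10 μM compound was applied for 30 min to K562 cells at 2×10^6 cells/mL. Aliquots were heated for 3 min across 48°C-58°C, pooled, and extracted in PBS with 0.5% NP-40 at 4°C; the supernatant after 21,000xg for 90 min was soluble protein. This was quantified by TMTpro 16plex LC-MS/MS with channel sums equalised, and thermal stability was reported relative to control samples from duplicates, on a log2 fold-change scale.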

UniProt Q8N0T1, sequence (Q8N0T1 whole entry, looked up): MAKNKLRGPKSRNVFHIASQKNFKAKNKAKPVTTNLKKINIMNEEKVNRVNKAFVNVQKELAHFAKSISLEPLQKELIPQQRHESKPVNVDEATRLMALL
UniProt Q9UBS8, sequence (Q9UBS8 whole entry, looked up): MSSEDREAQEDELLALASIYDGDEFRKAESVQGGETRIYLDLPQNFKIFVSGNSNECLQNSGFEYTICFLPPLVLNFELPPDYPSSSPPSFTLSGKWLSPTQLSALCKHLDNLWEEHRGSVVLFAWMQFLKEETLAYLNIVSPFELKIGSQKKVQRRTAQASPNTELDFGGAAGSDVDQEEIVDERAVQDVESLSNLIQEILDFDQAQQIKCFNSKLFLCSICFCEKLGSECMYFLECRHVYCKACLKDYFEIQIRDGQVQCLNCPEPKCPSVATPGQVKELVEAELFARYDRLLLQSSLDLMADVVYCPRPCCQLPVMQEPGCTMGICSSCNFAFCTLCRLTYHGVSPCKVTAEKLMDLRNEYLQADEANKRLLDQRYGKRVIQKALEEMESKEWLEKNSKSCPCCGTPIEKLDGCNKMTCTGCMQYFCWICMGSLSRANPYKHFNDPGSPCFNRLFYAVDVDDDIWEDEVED
UniProt Q5T160, sequence (Q5T160 whole entry, looked up): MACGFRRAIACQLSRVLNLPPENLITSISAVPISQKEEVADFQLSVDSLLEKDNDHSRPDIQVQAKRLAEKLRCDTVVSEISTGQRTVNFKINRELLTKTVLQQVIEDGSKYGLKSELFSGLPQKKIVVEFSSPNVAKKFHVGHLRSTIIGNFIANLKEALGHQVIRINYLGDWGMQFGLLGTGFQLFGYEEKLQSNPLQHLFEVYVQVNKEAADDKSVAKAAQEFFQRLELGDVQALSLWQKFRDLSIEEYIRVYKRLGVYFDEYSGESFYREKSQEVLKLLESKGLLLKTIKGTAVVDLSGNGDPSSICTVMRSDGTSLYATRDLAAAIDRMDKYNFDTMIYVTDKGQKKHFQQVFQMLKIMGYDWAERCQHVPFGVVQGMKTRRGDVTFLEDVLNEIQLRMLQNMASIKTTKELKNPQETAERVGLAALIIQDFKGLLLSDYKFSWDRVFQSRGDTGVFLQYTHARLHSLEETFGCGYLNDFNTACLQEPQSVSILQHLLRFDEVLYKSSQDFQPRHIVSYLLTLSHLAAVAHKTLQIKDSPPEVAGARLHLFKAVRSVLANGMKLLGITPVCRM
UniProt Q9GZR1, sequence (Q9GZR1 whole entry, looked up): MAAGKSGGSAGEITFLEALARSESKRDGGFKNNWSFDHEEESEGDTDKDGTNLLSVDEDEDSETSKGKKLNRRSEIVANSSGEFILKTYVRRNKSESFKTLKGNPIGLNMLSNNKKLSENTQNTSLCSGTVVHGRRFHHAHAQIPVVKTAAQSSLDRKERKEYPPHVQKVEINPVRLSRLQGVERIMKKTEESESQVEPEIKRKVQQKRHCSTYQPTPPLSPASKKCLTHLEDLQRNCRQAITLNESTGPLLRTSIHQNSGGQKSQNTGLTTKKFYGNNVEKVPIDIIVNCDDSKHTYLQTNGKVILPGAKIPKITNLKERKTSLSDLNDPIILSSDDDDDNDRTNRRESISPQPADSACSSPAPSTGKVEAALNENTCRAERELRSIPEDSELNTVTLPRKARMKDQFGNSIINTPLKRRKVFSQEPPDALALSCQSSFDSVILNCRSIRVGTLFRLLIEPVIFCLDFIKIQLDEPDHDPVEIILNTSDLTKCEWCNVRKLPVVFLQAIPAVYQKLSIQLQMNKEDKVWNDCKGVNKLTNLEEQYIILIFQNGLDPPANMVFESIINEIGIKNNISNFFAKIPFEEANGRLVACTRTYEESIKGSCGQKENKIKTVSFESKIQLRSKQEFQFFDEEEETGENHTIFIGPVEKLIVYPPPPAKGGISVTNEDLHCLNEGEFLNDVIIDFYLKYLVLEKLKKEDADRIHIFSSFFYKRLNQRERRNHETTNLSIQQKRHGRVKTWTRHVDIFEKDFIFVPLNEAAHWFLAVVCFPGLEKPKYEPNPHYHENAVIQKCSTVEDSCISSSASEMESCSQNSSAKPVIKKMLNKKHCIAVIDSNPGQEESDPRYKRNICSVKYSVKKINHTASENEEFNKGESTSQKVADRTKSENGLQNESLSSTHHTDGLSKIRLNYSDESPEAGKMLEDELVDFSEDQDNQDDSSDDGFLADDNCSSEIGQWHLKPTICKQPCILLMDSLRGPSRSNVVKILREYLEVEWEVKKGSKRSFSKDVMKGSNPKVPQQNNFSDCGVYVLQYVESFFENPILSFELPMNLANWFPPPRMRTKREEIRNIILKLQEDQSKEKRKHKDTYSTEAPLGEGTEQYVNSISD
UniProt P58004, sequence (P58004 whole entry, looked up): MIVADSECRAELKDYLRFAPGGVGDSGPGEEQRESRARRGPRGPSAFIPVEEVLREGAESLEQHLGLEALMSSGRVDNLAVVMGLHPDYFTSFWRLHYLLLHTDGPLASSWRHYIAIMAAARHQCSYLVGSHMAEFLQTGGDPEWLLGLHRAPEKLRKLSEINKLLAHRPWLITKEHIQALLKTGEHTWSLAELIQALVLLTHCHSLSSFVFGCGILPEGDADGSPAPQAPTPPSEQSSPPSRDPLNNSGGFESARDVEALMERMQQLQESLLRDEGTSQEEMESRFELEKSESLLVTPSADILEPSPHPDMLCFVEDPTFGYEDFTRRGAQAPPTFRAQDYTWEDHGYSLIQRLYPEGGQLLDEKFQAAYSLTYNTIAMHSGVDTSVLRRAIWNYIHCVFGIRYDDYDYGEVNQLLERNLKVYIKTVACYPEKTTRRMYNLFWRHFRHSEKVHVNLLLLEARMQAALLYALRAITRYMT
UniProt Q99590, sequence (Q99590 whole entry, looked up): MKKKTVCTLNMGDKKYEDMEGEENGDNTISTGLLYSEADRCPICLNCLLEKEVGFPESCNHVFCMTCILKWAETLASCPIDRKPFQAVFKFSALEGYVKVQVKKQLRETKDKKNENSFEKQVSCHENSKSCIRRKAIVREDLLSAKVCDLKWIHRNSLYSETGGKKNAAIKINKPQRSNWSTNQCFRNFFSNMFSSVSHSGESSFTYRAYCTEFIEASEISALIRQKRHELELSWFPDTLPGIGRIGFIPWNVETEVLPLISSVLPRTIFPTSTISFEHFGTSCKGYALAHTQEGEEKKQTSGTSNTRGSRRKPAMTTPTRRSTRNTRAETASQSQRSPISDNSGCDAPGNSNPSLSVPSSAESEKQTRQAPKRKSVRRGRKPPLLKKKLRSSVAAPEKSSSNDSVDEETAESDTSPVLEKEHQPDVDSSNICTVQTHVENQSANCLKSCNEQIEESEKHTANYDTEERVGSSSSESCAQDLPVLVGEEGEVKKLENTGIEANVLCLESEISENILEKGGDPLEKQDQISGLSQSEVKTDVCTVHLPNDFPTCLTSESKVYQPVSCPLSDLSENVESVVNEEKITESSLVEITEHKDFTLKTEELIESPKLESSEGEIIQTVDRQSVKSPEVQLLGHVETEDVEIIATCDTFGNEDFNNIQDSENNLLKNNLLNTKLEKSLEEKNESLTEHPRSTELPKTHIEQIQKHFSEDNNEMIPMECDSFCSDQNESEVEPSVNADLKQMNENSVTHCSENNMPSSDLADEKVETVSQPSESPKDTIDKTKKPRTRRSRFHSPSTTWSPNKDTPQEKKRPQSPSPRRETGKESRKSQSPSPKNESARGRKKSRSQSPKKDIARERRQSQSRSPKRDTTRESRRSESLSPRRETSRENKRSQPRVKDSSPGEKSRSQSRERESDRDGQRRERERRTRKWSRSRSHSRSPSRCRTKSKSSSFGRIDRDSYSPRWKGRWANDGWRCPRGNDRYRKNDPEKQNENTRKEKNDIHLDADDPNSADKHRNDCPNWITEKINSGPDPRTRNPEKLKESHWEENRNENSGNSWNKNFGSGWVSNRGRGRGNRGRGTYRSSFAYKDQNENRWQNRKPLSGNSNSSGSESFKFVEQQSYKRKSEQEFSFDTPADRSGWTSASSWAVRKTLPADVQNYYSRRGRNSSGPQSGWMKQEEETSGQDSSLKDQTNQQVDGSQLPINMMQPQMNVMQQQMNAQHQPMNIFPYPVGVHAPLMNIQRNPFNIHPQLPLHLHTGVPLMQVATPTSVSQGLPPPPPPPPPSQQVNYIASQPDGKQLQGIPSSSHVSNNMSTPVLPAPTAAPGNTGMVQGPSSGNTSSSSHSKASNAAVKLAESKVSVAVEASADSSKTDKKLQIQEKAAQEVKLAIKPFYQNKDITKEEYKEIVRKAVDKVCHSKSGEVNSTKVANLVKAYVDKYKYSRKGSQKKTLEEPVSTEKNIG
UniProt Q5TA31, sequence (Q5TA31 whole entry, looked up): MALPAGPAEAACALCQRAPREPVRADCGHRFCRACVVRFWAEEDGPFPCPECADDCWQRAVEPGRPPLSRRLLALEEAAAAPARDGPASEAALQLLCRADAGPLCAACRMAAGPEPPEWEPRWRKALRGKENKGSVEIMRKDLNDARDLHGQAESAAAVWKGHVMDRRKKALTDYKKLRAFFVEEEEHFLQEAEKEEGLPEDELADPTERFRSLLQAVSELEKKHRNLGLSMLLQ
UniProt P35244, sequence (P35244 whole entry, looked up): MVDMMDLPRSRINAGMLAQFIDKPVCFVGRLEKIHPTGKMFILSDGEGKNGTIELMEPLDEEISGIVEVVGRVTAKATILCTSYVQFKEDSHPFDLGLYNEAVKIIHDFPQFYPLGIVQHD

log2 fold change, inactive:
SETMAR (UniProt Q53H47) 0.075
SCAF11 (UniProt Q99590) 0.185
RICTOR isoform 3 (UniProt Q6R327) 0.01
SHCBP1 (UniProt Q8NEM2) 0.039
RARS2 (UniProt Q5T160) 0
SESN2 (UniProt P58004) 0.167
RPS20 isoform 2 (UniProt P60866) 0.064
RPA3 (UniProt P35244) -0.02
RNF14 (UniProt Q9UBS8) 0.035
RNF187 (UniProt Q5TA31) 0.027
RPS13 (UniProt P62277) 0.148
RBIS (UniProt Q8N0T1) -0.031
SENP6 (UniProt Q9GZR1) -0.005
RMC1 (UniProt Q96DM3) -0.03
RCOR3 isoform 3 (UniProt Q9P2K3) -0.088

Reference: the supplement of paper PMC10849652
